Among the data in the supplement of paper PMC10981050 are cell viability values, retold here.

Where a name gives a salt, the structure may show the parent alone.

The assay relates to K562. In words: cell viability relative to vehicle control; higher = less cytotoxic. The note with it: 10 µM; SRSF2 genotype: SRSF2 wt/wt. The essentials: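 Screening covered the Selleck bioactive, kinase and epigenetic probe libraries, less identity-inconsistent compounds, on CRISPR-edited mutant clones and isogenic wild-type clones of four leukaemia lines. Cells, at 2000 per well in 50 µL medium, received a single 10 µM acoustically dispensed dose. After 48 h the supernatant was removed and CellTiter-Glo luminescence was read. Viability was analysed in Genedata Screener as percent of the on-plate vehicle control.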
As a reminder, the cell viability is a read-out of living cells in per cent, often relative to untreated cells. With `O=C(O)c1cc(=O)c2c(OCC(O)COc3cccc4oc(C(=O)O)cc(=O)c34)cccc2o1` [Disodium Cromoglycate], the cell viability is 95%. For `Nc1nc2c(ncn2[C@@H]2O[C@H](CO)[C@@H](O)[C@H]2O)c(=O)[nH]1` [Guanosine], the cell viability amounted to 93.2%. For `CN(C/C=C/C#CC(C)(C)C)Cc1cccc2ccccc12` [Terbinafine], the cell viability is 103%. As for `NCC(=O)CCC(=O)O` [5-Aminolevulinic acid hydrochloride], the cell viability came to 103%. On to `CN(C)CC(c1ccc(O)cc1)C1(O)CCCCC1` (stereo not given) [Desvenlafaxine], for which the cell viability came out at 101%. As for `COc1cc(O)c2c(=O)cc(-c3ccc(O)c(O)c3)oc2c1` [Hydroxygenkwanin], the cell viability amounted to 88.9%.

Take `C[C@H](CC[C@@H](O[C@@H]1O[C@H](CO[C@@H]2O[C@H](CO)[C@@H](O)[C@H](O)[C@H]2O)[C@@H](O)[C@H](O)[C@H]1O[C@@H]1O[C@H](CO)[C@@H](O)[C@H](O)[C@H]1O)C(C)(C)O)[C@H]1CC[C@@]2(C)[C@@H]3CC=C4[C@@H](CC[C@H](O[C@@H]5O[C@H](CO[C@@H]6O[C@H](CO)[C@@H](O)[C@H](O)[C@H]6O)[C@@H](O)[C@H](O)[C@H]5O)C4(C)C)[C@]3(C)[C@H](O)C[C@]12C` [Mogroside V]: the cell viability was determined as 101%. Turning to `COC(=O)c1ccc2c(c1)[nH]c1ncnc(NCCCN3CCCCC3)c12`, the cell viability is 73.5%. Take `O=C(CSc1nc2c(c(=O)n1-c1ccccc1)SCC2)Nc1ccc(-c2ccccc2)cn1`: the cell viability is 92.7%. Take `COc1cc2c(cc1OC(C)C)[C@H](c1ccc(Cl)cc1)N(c1ccc(N(C)C[C@H]3CC[C@H](N4CCN(C)C(=O)C4)CC3)cc1)C(=O)C2`: the cell viability is 68.4%.

Take `O=C(O)Cn1nnc(-c2cc(N3CCC(Oc4cc(F)ccc4Br)CC3)no2)n1`: the cell viability is 110%. Take `CCCCCCCCCCCCCCCC(=O)O[C@@H]1[C@@H](O)[C@@H](O)[C@@H]([C@H](NC(=O)[C@@H]2C[C@@H](CCC)CN2C)[C@H](C)Cl)O[C@@H]1SC` [Clindamycin palmitate HCl]: the cell viability is 94.8%. As for `O=C(/C=C/c1ccccc1)OCc1ccccc1` [Benzyl cinnamate], the cell viability amounted to 103%. On to `O=S(=O)(c1ccccc1)c1cnc2c(N3CCNCC3)cccc2c1`, for which the cell viability came out at 94.6%. Regarding `CCn1cc(C(=O)O)c(=O)c2cc(F)c(N3CCNCC3)cc21` [Norfloxacin (Norxacin)], the cell viability is 90.9%. For the molecule `C[C@@H]1CC[C@@]2(OC1)O[C@H]1C[C@H]3[C@@H]4CC=C5C[C@@H](O[C@@H]6O[C@H](CO)[C@@H](O)[C@H](O)[C@H]6O[C@@H]6O[C@@H](C)[C@H](O)[C@@H](O)[C@H]6O)CC[C@]5(C)[C@H]4CC[C@]3(C)[C@@]1(O)[C@@H]2C` [Polyphyllin VI], the cell viability came to 0.44%. Turning to `Cc1ccnc(NS(=O)(=O)c2ccc(N)cc2)n1` [Sulfamerazine], the cell viability is 101%. Consider `COC(=O)c1ccco1` [Methyl furan-2-carboxylate], for which the cell viability is 113%. `COc1cc2c(cc1O)C[C@H]1c3cc(O)c(OC)cc3CC[N+]1(C)C2` (stereo not given in full) [Phellodendrine chloride]: the cell viability turned out to be 98.5%.

In the case of `COc1cc2c(Nc3ccc(NC(=O)c4ccccc4)cc3)ncnc2cc1OCCCN1CCOCC1`, the cell viability was 79.4%.

Turning to `CC(C)c1ccc(C=O)cc1` [4-Isopropylbenzaldehyde], the cell viability turned out to be 92.4%.

For the molecule `C[C@]12CC[C@@H]3c4ccc(O)cc4CC[C@H]3[C@@H]1CC[C@@H]2O` [Estradiol], the cell viability was 93.8%.

As for `CC[C@@H](CO)NCCN[C@@H](CC)CO` [Ethambutol HCl], the cell viability was determined as 98.7%. `O=C(O)C(Cc1c[nH]c2ccccc12)N1C(=O)c2ccccc2C1=O` (stereo not given): the cell viability worked out at 103%. On to `Cc1nc(-c2cn3c(n2)-c2ccc(-c4cnn(C(C)(C)C(N)=O)c4)cc2OCC3)n(C(C)C)n1`, for which the cell viability is 72.8%.

With `COc1cc2nccc(Oc3ccc(NC(=O)C4(C(=O)Nc5ccc(F)cc5)CC4)cc3)c2cc1OC`, the cell viability was found to be 20.6%.

On to `O=C1c2c(O)cc(O)cc2O[C@H](c2cc(O)c(O)c(O)c2)[C@H]1O` [Dihydromyricetin (Ampeloptin)], for which the cell viability was determined as 114%. For `NC(=O)/C(=C/n1cnc(-c2cc(C(F)(F)F)cc(C(F)(F)F)c2)n1)c1cncnc1`, the cell viability was 11.3%. `O=C(c1ccccc1)c1ccc2nc(NC(=O)c3csc(C4CCN(c5ncnc6ccsc56)CC4)n3)[nH]c2c1`: the cell viability came out at 39.3%. The figure for `C[C@H]1C[C@H]2[C@@H]3CCC4=CC(=O)C=C[C@]4(C)[C@H]3C(=O)C[C@]2(C)[C@@]1(O)C(=O)CO` [Betapar (Meprednisone)] is 93%; for `COc1ccc(CCCOC(Cn2ccnc2)c2ccc(OC)cc2)cc1` (stereo not given) it is 28.9%; for `COC(=O)N[C@H](C(=O)N1CCC[C@H]1C(=O)Nc1ccc([C@@H]2CC[C@@H](c3ccc(NC(=O)[C@@H]4CCCN4C(=O)[C@@H](NC(=O)OC)C(C)C)cc3)N2c2ccc(C(C)(C)C)cc2)cc1)C(C)C` [Ombitasvir(ABT-267)] it is 91%. Take `CC1=CC(=O)c2ccccc2C1=O` [Menadione]: the cell viability is 108%. In the case of `COc1cc(F)c(C(C)C)cc1-c1ccc(C(F)(F)F)cc1CN1C(=O)O[C@H](c2cc(C(F)(F)F)cc(C(F)(F)F)c2)[C@@H]1C` [Anacetrapib (MK-0859)], the cell viability amounted to 92.9%. Then `CN(CC(=O)N(Cc1ccc(C2CCCCC2)cc1)c1ccc(C(=O)O)cc1)S(=O)(=O)c1c(F)c(F)c(F)c(F)c1F`, with 7.31%; and `C#C[C@]1(O)CC[C@H]2[C@@H]3CCC4=CC(=O)CC[C@@H]4[C@H]3C(=C)C[C@@]21CC` [Etonogestrel], with 80.4%; and `O=C(N/N=C/c1ccc(O)c(O)c1)c1cc2ccccc2cc1O` [Dynasore], with 96%.

Turning to `CC(C)Oc1ccc2c(=O)c(-c3ccccc3)coc2c1` [Ipriflavone], the cell viability turned out to be 94%. `CNC(=O)c1ccccc1Sc1ccc2c(/C=C/c3ccccn3)n[nH]c2c1` [Axitinib]: the cell viability worked out at 14%. Then `CC1=C(C(=O)Nc2ccc3[nH]ncc3c2)C(c2ccc(F)cc2)NC(=O)N1` (stereo not given), with 110%.
